{
  "source": "the supplement of paper PMC10338343",
  "note": "± gives the standard deviation. In all, about 6,600 sequences were measured (“pre-steady-state target cleavage rate”: median about 0.07, highest 2% from about 0.72 on). The list comes from a sample in which the highest values are over-represented; it also holds similar and randomly drawn sequences.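 Note: 1 nM active piRISC with 0.1 nM target library at 33 °C single turnover.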",
  "data": [
    {"system": "MIWI (PIWIL1) piRISC loaded with Kctd7 piRNA (30 nt)", "assay": "pre-steady-state target cleavage rate (min^-1); MIWI and MILI are mouse PIWI proteins and EfPiwi is from a freshwater sponge; tags in brackets are library labels; higher = faster piRNA-guided slicing of the target", "conditions": "guide: Kctd7 piRNA 5'p-UGUUAAUCUCUCAGAGAAGGUGACAGUGAU; auxiliary factor: 500 nM mouse GTSF1", "method_in_brief": "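In this Cleave-'n-Seq assay, uncleaved targets were sequenced and normalised to depth and to weakly complementary targets. They came from a transcribed, DNA-blocked target RNA library […] mixed with 1 nM active affinity-purified piRISC carrying one synthetic guide, with or without 500 nM GTSF1 partner protein, in HEPES–potassium acetate buffer at 33 °C for 0–8 or 0–960 min. After three trials were pooled and k3 was capped at 0.0001 min^-1, the pre-steady-state cleavage rate was obtained from a burst-and-steady-state fit.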", "values": [
      {"sequence": "AUCACUGUCACCUUCUCUGAGAGAUUUUGA", "pre-steady-state target cleavage rate": "0.0948 ± 0.023"},
      {"sequence": "UACACUGUCACCAUCUCUGAGAGAUUAACA", "pre-steady-state target cleavage rate": "0.532 ± 0.044"},
      {"sequence": "AUGACUGUCACCUUCACUGAGAGAUUAACA", "pre-steady-state target cleavage rate": "0.541 ± 0.032"},
      {"sequence": "AUCACUGUCAGCUUCUCUGAGAGAUUAACA", "pre-steady-state target cleavage rate": "0.802 ± 0.044"},
      {"sequence": "UAGACUGUCACCUUCUCUGAGAGAUUAACG [g2:g27:cont:t1G]", "pre-steady-state target cleavage rate": "0.674 ± 0.034"},
      {"sequence": "UUGAGUGUCACCUUCUCUGAGAGAUUAACA", "pre-steady-state target cleavage rate": "0.763 ± 0.034"},
      {"sequence": "UACACUGUCACCUUCUCUGAGGGAUUAACA", "pre-steady-state target cleavage rate": "0.611 ± 0.033"},
      {"sequence": "AUGACUGUCACCAUCUCUGAGAGAUUAACA", "pre-steady-state target cleavage rate": "0.817 ± 0.06"},
      {"sequence": "UAGUGUGUCACCUUCUCUGAGACAUAAACA", "pre-steady-state target cleavage rate": "0.0331 ± 0.0077"},
      {"sequence": "AUCACGUCACCUUCUCUGAGAGAUUAACA", "pre-steady-state target cleavage rate": "0.732 ± 0.041"},
      {"sequence": "UAGUGACAGUCCUUCUCUGAGAGUAUUAACA", "pre-steady-state target cleavage rate": "0.0116 ± 0.0023"},
      {"sequence": "UACUCUGUCACCUUCUCUGAGAGAUUUUGA", "pre-steady-state target cleavage rate": "0.0843 ± 0.017"},
      {"sequence": "UACACUGCUCACCUUCUCUGAGAGAUUAACA", "pre-steady-state target cleavage rate": "0.623 ± 0.035"},
      {"sequence": "UAGUCUCGUCACCUUCUCUGAGAGAUUAACA", "pre-steady-state target cleavage rate": "0.571 ± 0.025"},
      {"sequence": "UUCAGUGUCACCUACUCUGAGAGAUUAACA", "pre-steady-state target cleavage rate": "0.509 ± 0.033"},
      {"sequence": "UAGACACUCACCUUCUCUGAGAGAUUAUGA", "pre-steady-state target cleavage rate": "0.141 ± 0.031"},
      {"sequence": "AUCACUGUCACCUGUCUCUGAGAGAUUAACA", "pre-steady-state target cleavage rate": "0.651 ± 0.038"},
      {"sequence": "UAGUGACUCACCAAGUCUGAGAGAUAUUGA", "pre-steady-state target cleavage rate": "< 0.0001"},
      {"sequence": "UUCAGUGUCACCAUCUCUGAGAGAUUAACA", "pre-steady-state target cleavage rate": "0.585 ± 0.037"},
      {"sequence": "UAGUCUGUCACUUUCUCUGAGAGAUUAACA", "pre-steady-state target cleavage rate": "0.642 ± 0.023"},
      {"sequence": "AAGACUGUCACCUUCUCUGAGAGAUUAACA", "pre-steady-state target cleavage rate": "0.786 ± 0.036"},
      {"sequence": "UAGUGACAGUCCCUUCUCUGAGAGAUUAACA", "pre-steady-state target cleavage rate": "0.611 ± 0.046"},
      {"sequence": "UACACAGUCACCUUCUCUGAGAGAUUAACA", "pre-steady-state target cleavage rate": "0.589 ± 0.038"},
      {"sequence": "AUCUCUGUCACCUUCUCUGAGAGUUUAACA", "pre-steady-state target cleavage rate": "0.711 ± 0.12"},
      {"sequence": "UUCCCUGUCACCUUCUCUGAGAGAUUAACA", "pre-steady-state target cleavage rate": "0.502 ± 0.037"},
      {"sequence": "AUCAGUGUCACCUUGUCUGAGAGAUUAACA", "pre-steady-state target cleavage rate": "0.209 ± 0.029"},
      {"sequence": "UAGUGUGUCACGAACUCUGAGAGAUUAACA", "pre-steady-state target cleavage rate": "0.0752 ± 0.0083"},
      {"sequence": "UAGACUGUCACCUACUCUGAGAGAUUAACA", "pre-steady-state target cleavage rate": "0.666 ± 0.049"},
      {"sequence": "UAGACUGACACCUUCUCUGAGAGAUUAACA", "pre-steady-state target cleavage rate": "0.62 ± 0.035"},
      {"sequence": "UAGUCUUUCACCUUCUCUGAGAGAUUAACA", "pre-steady-state target cleavage rate": "0.265 ± 0.015"},
      {"sequence": "AUCACUGUCACCUUCUCUGAGAGUAUUUGA", "pre-steady-state target cleavage rate": "0.109 ± 0.034"},
      {"sequence": "UAGUGACACACCUUCUCUGAUAGAUUAACA", "pre-steady-state target cleavage rate": "0.714 ± 0.054"},
      {"sequence": "UAGACUAUCACCUUCUCUGAGAGAUUAACA", "pre-steady-state target cleavage rate": "0.56 ± 0.026"},
      {"sequence": "UAGACUGUCACCUUCUGUGAGAGAUAUUGA", "pre-steady-state target cleavage rate": "0.0117 ± 0.004"},
      {"sequence": "AUCACUGUCACGUUCUCUGAGAGAUUAACA", "pre-steady-state target cleavage rate": "0.821 ± 0.043"},
      {"sequence": "UUCAGUGUCACCUUCUCUGAGAGAUAAACA", "pre-steady-state target cleavage rate": "0.264 ± 0.033"},
      {"sequence": "UUGACUGUCUCCUUCUCUGAGAGAUUAACA", "pre-steady-state target cleavage rate": "0.746 ± 0.04"},
      {"sequence": "UACUCUGUCACCUUCUCUGAGAGUUUAACA", "pre-steady-state target cleavage rate": "0.781 ± 0.098"},
      {"sequence": "UAGACUGUCACUCUUCUCUGAGAGAUUAACA", "pre-steady-state target cleavage rate": "0.457 ± 0.032"},
      {"sequence": "UUCACUGUCACCUUCUCUGAAGAGAUUAACA", "pre-steady-state target cleavage rate": "0.019 ± 0.0081"},
      {"sequence": "UACUCUGUCACCAUCUCUGAGAGAUUAACA", "pre-steady-state target cleavage rate": "0.69 ± 0.036"},
      {"sequence": "UAGUGACAGUGCUUCGCUGAGAGAUUAACA", "pre-steady-state target cleavage rate": "0.00389 ± 0.0031"},
      {"sequence": "UACACUCUCACCUUCUCUGAGAGAUUAACA", "pre-steady-state target cleavage rate": "0.444 ± 0.031"},
      {"sequence": "UUCACUGUCACCUUCUCUGAGAGUUUAUCA", "pre-steady-state target cleavage rate": "0.27 ± 0.061"},
      {"sequence": "AACACUGUCACCAUCUCUGAGAGAUUAACA", "pre-steady-state target cleavage rate": "0.77 ± 0.035"},
      {"sequence": "AUCACUGUCAACCUUCUCUGAGAGAUUAACA", "pre-steady-state target cleavage rate": "0.269 ± 0.021"},
      {"sequence": "UAGUGUGUCACCUUCUCUGAGACAUUUACA", "pre-steady-state target cleavage rate": "0.028 ± 0.0097"},
      {"sequence": "UUCACUGUCACUUUCUCUGAGAGAUUAACA", "pre-steady-state target cleavage rate": "0.691 ± 0.026"},
      {"sequence": "UAGAGUGUCACCUACUCUGAGAGAUUAACA", "pre-steady-state target cleavage rate": "0.765 ± 0.042"},
      {"sequence": "AUCACUGGCACCUUCUCUGAGAGAUUAACA", "pre-steady-state target cleavage rate": "0.724 ± 0.17"},
      {"sequence": "UAGUGACUCACCUUCUCAGAGAGAUAAACA", "pre-steady-state target cleavage rate": "0.027 ± 0.0057"},
      {"sequence": "UACACUGUCACCUUCUCUGAGUGAUUUACA", "pre-steady-state target cleavage rate": "0.0176 ± 0.0081"},
      {"sequence": "AUCACUGUCACCUUCACUGAGAGAUUUUGA", "pre-steady-state target cleavage rate": "0.339 ± 0.082"},
      {"sequence": "AUCACUGUCACGUUCUCUCAGAGAUUAACA", "pre-steady-state target cleavage rate": "0.0868 ± 0.0082"},
      {"sequence": "UAGACAGUCACCAUCUCUGAGAGAUUAACA", "pre-steady-state target cleavage rate": "0.68 ± 0.042"},
      {"sequence": "UAGACUGUCACGUUCUCUGAGAGAUUAACA", "pre-steady-state target cleavage rate": "0.671 ± 0.042"},
      {"sequence": "UAGUGAGUCACCUUGUCUGAGAGUUUAACA", "pre-steady-state target cleavage rate": "0.0617 ± 0.013"},
      {"sequence": "UAGUCUGUCUCCUUCUGUGAGAGAUUAACA", "pre-steady-state target cleavage rate": "0.536 ± 0.028"},
      {"sequence": "UAGUCUCUCACCAUCUCUGAGAGAUUAACA", "pre-steady-state target cleavage rate": "0.0365 ± 0.0075"},
      {"sequence": "AUCACUGUCACCUUCUCUGAGAGAGUUAACA", "pre-steady-state target cleavage rate": "0.651 ± 0.088"},
      {"sequence": "UAGACUGUCACCAUCUCUGAGAGAUUAACA", "pre-steady-state target cleavage rate": "0.741 ± 0.052"},
      {"sequence": "AUUACUGUCACCUUCUCUGAGAGAUUAACA", "pre-steady-state target cleavage rate": "0.713 ± 0.032"},
      {"sequence": "AUCACUGUCGCCUUCUCUGAGAGAUUAACA", "pre-steady-state target cleavage rate": "0.819 ± 0.053"},
      {"sequence": "UAGUGACUCACCUUCUUUGAGAGAUUAACA", "pre-steady-state target cleavage rate": "0.196 ± 0.021"},
      {"sequence": "UAGACUGUCACCUUUCUGAGAGAUUAACA", "pre-steady-state target cleavage rate": "0.5 ± 0.033"},
      {"sequence": "UUCACUGUCAUCUUCUCUGAGAGAUUAACA", "pre-steady-state target cleavage rate": "0.596 ± 0.027"},
      {"sequence": "UUCACUGUUCACCUUCUCUGAGAGAUUAACA", "pre-steady-state target cleavage rate": "0.633 ± 0.036"},
      {"sequence": "UUCACUGUACACCUUCUCUGAGAGAUUAACA", "pre-steady-state target cleavage rate": "0.655 ± 0.033"},
      {"sequence": "UACACUGUCACAUUCUCUGAGAGAUUAACA", "pre-steady-state target cleavage rate": "0.676 ± 0.036"},
      {"sequence": "AUGCACUGUCACCUUCUCUGAGAGAUUAACA", "pre-steady-state target cleavage rate": "0.775 ± 0.056"},
      {"sequence": "UAGUGAGUCUCCUUCUCUGAGAGAUUUACA", "pre-steady-state target cleavage rate": "0.0124 ± 0.0051"},
      {"sequence": "UAGUCUGUCUCCAUCUCUGAGAGAUUAACA", "pre-steady-state target cleavage rate": "0.509 ± 0.034"}
    ]}
  ]
}
